Screening results from PubChem.
IMPase inh = cell-permeable inhibitors of inositol monophosphatase (IMPase); CHO-M1 cells, IP1 accumulation, HTRF TR-FRET ratio; inhibition (IP1 accumulation), % at 46.1 µM; 120,000 tested, under 10 active; AID 901; active means well fitted curve in the direction sought with a large enough effect in the signal ratio, not every such curve was filed as active; inconclusive means small, poorly fitted or top-dose-only effect, or a change in a side signal; inactive means no such curve, though single readings can be large or run the other way; the % refers to the signal ratio;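 further: cells stimulated with carbachol in lithium chloride buffer; higher means more IMPase inhibition seen as more IP1 and lower FRET ratio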
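Elevated IP1 in lysates lowers TR-FRET signal (665/620 ratio and 620 channel reported). Cells were CHO-M1, given carbachol (50 uM as added) plus 50mM LiCl, pH 7.4, 30 min, 37C; compounds titrated up to 46 uM; AC50 by Hill equation.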
IMPase Li inh = membrane-permeable IMPase blocker, potentiated with lithium | CHO-M1 cells, IP1 TR-FRET (IP-One), carbachol + lithium | Potency, µM (doses to about 59.4 µM), actives largely listed as inhibitors | 210,000 compounds, 0.35% hits;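 further: IP1 builds up when IMPase is blocked and the TR-FRET signal falls; nearly all actives have a fitted effect of over 50% in size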
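Test compounds were applied to CHO-M1 cells previously cultured for 16–30 h at 2000 per well. A small lithium amount accompanied them; after 30 min at 37C, IP1 was quantified by TR-FRET.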
HPGD inh = HPGD (human) dehydrogenase inhibition | P15428 | purified HPGD, NADH fluorescence kinetic, PGE2 substrate | Potency, µM, hits mostly inhibitors | 150,000 compounds, 4.3% hits; active means well fitted inhibition curve with a large enough effect, not every such curve was filed as active; inconclusive means small, poorly fitted or top-dose-only effect, or another doubt; inactive means no such curve, though single readings can be large or run the other way
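20 nM HPGD preincubated 15 min at room temperature with compound in 50 mM Tris-HCl pH 8, 0.01% Tween 20. Started with 1 mM NAD+ and 30 uM prostaglandin E2; NADH fluorescence (360/450 nm) read 5 times over 30-s intervals, last minus first.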
PNC assembly inh = perinucleolar compartment assembly inhibition; 140,000 compounds, 3.1% hits; PC3M PTB-GFP, PNC prevalence imaging, 16 h; active compounds read low; activity change (PNC), negative = inhibition, % at 10 µM;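 active means readout at or below -70, meaning at least 70% loss of cells showing the perinucleolar compartment, a nuclear body marking cancer cells; inconclusive means readout between -30 and a set limit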
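Read-out is percentage of cells bearing a perinucleolar compartment, from automated 20x imaging of fixed, Hoechst-stained PC3M PTB-GFP cells. Cells were seeded 4 h, then exposed 16 h to compound (23 nl of library stock) in duplicate plates.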
15-hLO-2 inh = inhibitors of human 15-lipoxygenase 2 (ALOX15B) | O15296 | purified 15hLO-2, xylenol orange hydroperoxide absorbance | Potency, µM (doses to about 57.1 µM), hits mostly inhibitors | 110,000 compounds, 0.56% hits; further: nearly all actives have a fitted effect of over 60% in size
Target sequence (O15296 whole entry, looked up): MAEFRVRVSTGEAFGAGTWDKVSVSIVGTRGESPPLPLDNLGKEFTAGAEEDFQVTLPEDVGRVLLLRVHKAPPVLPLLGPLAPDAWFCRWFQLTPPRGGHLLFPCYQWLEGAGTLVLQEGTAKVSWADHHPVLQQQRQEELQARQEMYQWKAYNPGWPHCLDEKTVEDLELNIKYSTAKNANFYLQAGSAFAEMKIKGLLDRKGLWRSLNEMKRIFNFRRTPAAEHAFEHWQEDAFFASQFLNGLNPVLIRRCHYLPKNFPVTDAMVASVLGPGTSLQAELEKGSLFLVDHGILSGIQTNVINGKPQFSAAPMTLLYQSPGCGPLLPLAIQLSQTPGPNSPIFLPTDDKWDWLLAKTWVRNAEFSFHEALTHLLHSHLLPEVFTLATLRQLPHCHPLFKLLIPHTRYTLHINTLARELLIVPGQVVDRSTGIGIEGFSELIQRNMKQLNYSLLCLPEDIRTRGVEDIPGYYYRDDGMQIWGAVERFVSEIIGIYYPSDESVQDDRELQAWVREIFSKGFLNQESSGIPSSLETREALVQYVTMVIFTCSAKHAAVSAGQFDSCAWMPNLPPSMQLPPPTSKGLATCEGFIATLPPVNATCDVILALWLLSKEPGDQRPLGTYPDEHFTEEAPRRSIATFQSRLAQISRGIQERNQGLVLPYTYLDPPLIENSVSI
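Enzyme 50 nM, AA 45 uM, 25 mM Hepes pH 7.5 + 0.01% Triton X-100; cpd preinc 15 min RT, rxn 90 min RT; stop/detect with 200 uM XO + 300 uM Fe(II) in 50 mM H2SO4, 30 min; A573/A405.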
12-hLO inh = 12-hLO (ALOX12) enzyme inhibition; P18054; purified 12-hLO, xylenol orange hydroperoxide absorbance; Potency, µM (doses to about 57.1 µM), hits mostly inhibitors; 150,000 compounds, 0.12% hits; further: nearly all actives have a fitted effect of over 55% in size
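Hydroperoxide formation by human 12-lipoxygenase from 40 uM arachidonic acid was followed colorimetrically via ferric-xylenol orange complex, using the 573/405 nm absorbance ratio. Enzyme concentration was 150 nM, with 30 min reaction at room temperature.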
A number is an active result; . = inactive; ? = inconclusive; / = no result given; [ ] = dose if it differs, or a comment. This is a sample that favours compounds with a hit; in the whole collection about 5.4% have one here. Unless noted, the call rests on the fitted dose curve; in most records, active means well fitted curve in the direction sought with a large enough effect; inconclusive means small, poorly fitted or top-dose-only effect, or another doubt; inactive means no such curve, though single readings can be large; an effect the other way counts as inactive or inconclusive.

SMILES	IMPase inh	IMPase Li inh	HPGD inh	PNC assembly inh	15-hLO-2 inh	12-hLO inh
COc1ccc(NCc2c(O)ccc3ccccc23)cc1	/	.	.	/	.[11.4 µM]	?
Cc1cnc(CNc2ncnc3ccc(-c4ccccc4C#N)cc23)cn1	/	.	.	/	.	.
O=C(O)CCSCc1ccccc1	/	.	.	/	.[11.4 µM]	.[11.4 µM]
O=c1[nH]c(SCc2nc3c(cnn3-c3ccccc3)c(=O)[nH]2)nc2ccccc12	.	?	0.79µM	-108	?	.
O=C1N[C@H](Cc2ccccc2)C(=O)N1Cc1cccc2ccccc12	/	.	.	/	/	/
CC(=O)Nc1ccc(NC(=O)C(Cc2ccccc2)NC(=O)C2CCCCC2)cc1 (centres undefined)	.	.	.	-119	/	.
CCCC(=O)Nc1ccc(C(=O)NNC(=O)c2ccccc2Br)cc1	.	.	28µM	.	.	.
O=C(N/N=C/c1ccc2c(c1)OCO2)c1cc(-c2ccncc2)nc2ccccc12	/	.	28.2µM	.	/	.
O=C(NCC1CCCO1)C1CC(c2ccccc2Cl)=NO1 (centres undefined)	.	.	20µM	.	.	.
Cc1cc(/C=C2/C(=O)NN(c3ccccc3)C2=O)c(C)n1-c1cccc(O)c1	.	.	?	?	/	.
COc1ccc2cc(CCNS(=O)(=O)c3ccc(C)cc3)c(=O)[nH]c2c1	.	/	/	/	/	/
CC1CCN(c2c(NCc3ccc(C(=O)N4CCc5ccccc54)cc3)c(=O)c2=O)CC1	.	.	17.8µM	?	.	.
Cc1cc(N2CCN(C/C=C/c3ccccc3)CC2)n2ncnc2n1	.	.	28µM	.	.	.
CC1(C)S[C@@H]2[C@H](C(=O)O)N=C(Cc3ccccc3)N2[C@H]1C(=O)O	/	.	.	/	.[11.4 µM]	.[11.4 µM]
Cc1cccc(NC(=S)NCc2cccs2)c1	/	.	/	/	/	/
COc1ccc(NC(=O)CCc2nc(-c3ccc(C)cc3)no2)c(OC)c1	.	.	.	-103.5	.	.
O=c1c(O)cc(C2Oc3cc(O)cc(O)c3CC2O)cc2c(C3Oc4cc(O)cc(O)c4CC3O)cc(O)c(O)c12 (centres undefined)	/	.	13µM	/	.	.
CCCn1cc(NC(=O)c2cc3n(n2)C(C(F)(F)F)CC(c2ccccc2)N3)cn1 (centres undefined)	.	.	.	-87	.	.
O=C(NC1CCCC1)c1cc(-c2cccs2)on1	.	.	12.6µM	.	.	.
CCc1ccc(OCc2ccccc2C(=O)Nc2ccc3nc(C)cc(N)c3c2)cc1	/	.	.	/	.[0.0915 µM]	.[0.00818 µM]
O=C1C=CC2(OCCCO2)C(Br)=C1CO	/	.	?	/	/	/
CCOC(=O)c1c(C)n(-c2ccccc2)c2ccc(OC(=O)c3cc(OC)cc(OC)c3)cc12	.	/	/	/	/	/
S=C(c1ccc(-c2cccc(Cl)c2)o1)N1CCCCC1	/	.	/	/	/	/
CCOC(=O)COc1ccc2ccccc2c1/C=C/[N+](=O)[O-]	.	.	3.55µM	.	/	.
COc1cccc(-c2cc(C(=O)N3CCCCC3C)no2)c1 (centres undefined)	.	.	16µM	.	.	.
SMILES	IMPase inh	IMPase Li inh	HPGD inh	PNC assembly inh	15-hLO-2 inh	12-hLO inh
COc1ccccc1-c1ccc(NC2CCCC2)nn1	.	.	6.31µM	.	/	.
CCc1nnc(NS(=O)(=O)c2ccc(NC(=S)NC(=O)c3ccc(Br)cc3)cc2)s1	/	.	14µM	.	/	?
O=C1C=CC(O)(c2cc(=O)c3c(O)cc(O)cc3o2)C=C1	/	.	.	-119	/	.
COc1ccc(C(=O)/C=C/c2ccc(OC3CSC3)cc2)cc1OC	/	.	14µM	.	/	.
O=C(CSc1ncn(-c2ccccc2)n1)c1cccs1	.	.	8.9µM	.	?	.
O=C(OCC#CCSc1nc2ccccc2o1)c1ccco1	.	.	.	-83	.	.
Cc1nn(-c2ccccc2)c(Cl)c1/C=C1/C(=N)N2N=C(C(C)C)SC2=NC1=O	/	.	22µM	?	/	.
O=C(CSc1nc2ccc(NC(=O)CSc3nnnn3-c3ccccc3)cc2s1)Nc1ccccc1	/	.	?	.	/	.
O=c1c2ccccc2nnn1CSc1ccccc1	.	.	.	?	/	.
CC(C)C1O/C(=N/C(=O)Nc2ccc(Cl)c(Cl)c2)NC1=O (centres undefined)	.	.	20µM	.	.	.
c1coc(-c2nn3c(Cn4nnc5ccccc54)nnc3s2)c1	.	.	10µM	.	.	.
CCN1CCN(c2cc3c(cc2F)c(=O)c(C(=O)O)cn3C2CC2)CC1	/	.	?	-114.6	.	.
O=C(OCC(=O)N1CCN(C(=O)c2ccco2)CC1)c1cc(S(=O)(=O)Nc2ccc(Cl)cc2)ccc1O	/	.	/	/	/	/
O=C1CC[C@H](NC(=O)c2ccccc2)C(=O)N1	/	.	.	/	.[11.4 µM]	.[11.4 µM]
Cc1ccn2cc(-c3ccc(NS(=O)(=O)c4ccccc4)cc3)nc2c1	/	.	22.4µM	.	/	.
COCCNC(=O)COc1ccc(C)cc1C	.	.	14µM	.	.	.
COc1cccc(-c2cc(C(=O)O)no2)c1	.	.	5.6µM	.	.	.
CCOC(=O)c1c(NC(=O)c2ccoc2C)sc(C(=O)N(C)C)c1C	.	.	?	.	.	.
COC(=O)CSc1ccc2nnc(-c3ccc(OC)c(OC)c3)n2n1	.	.	?	.	/	.
COc1cc(OC)cc(C(=O)OCC(=O)NCc2ccc3c(c2)OCO3)c1	/	.	/	/	/	/
Cc1ccc(CNC(=O)CS(=O)Cc2nc(-c3cccs3)oc2C)cc1 (centres undefined)	.	.	28µM	.	.	.
CC(=C/c1ccccc1)/C=N/n1c(-c2ccncc2)n[nH]c1=S	/	.	/	/	/	/
Cc1ccccc1N(CC(N)=O)S(C)(=O)=O	.	.	.	.	.	.
O=C(N/N=C/c1ccco1)c1cc(-c2cccc(Br)c2)nc2ccccc12	/	.	?	.	/	.
CCC(=O)N1CCc2cc(S(=O)(=O)N3CCN(c4ccccc4F)CC3)ccc21	.	/	/	/	/	/
SMILES	IMPase inh	IMPase Li inh	HPGD inh	PNC assembly inh	15-hLO-2 inh	12-hLO inh
Clc1ccc(C2=Nc3cc(Cl)ccc3OC2)cc1	/	.	/	/	/	/
Cc1ccc(S(=O)(=O)c2nc(-c3ccccc3F)oc2N2CCCCC2)cc1	.	/	/	/	/	/
O=C(O)c1ccccc1N/N=C\c1ccnc2ccccc12	.	.	13µM	.	.	.
COC(=O)c1cc(=O)c(O)c2c(O)c(O)ccc2c1	/	.	7.94µM	/	.	?
Cc1nc(-c2ccc(C(=O)N3CCCC3)cc2)cs1	/	.	/	/	/	/
CN(C)C(CNC(C(=O)Nc1ccc([N+](=O)[O-])cc1Br)c1ccccc1)c1ccccc1 (centres undefined)	/	.	/	/	/	/
